14-3-3 Bad inh: disrupts binding of bovine 14-3-3 zeta to phospho-Bad peptide; TR-FRET 14-3-3zeta/Dy647-pBad peptide displacement, 1 h; inhibition, % at 21.7 µM; 220,000 tested, 0.71% active; AID 781;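 active means inhibition above about 70%, limit read from the data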;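 further: 0% = full 14-3-3 plus peptide FRET controls and 100% = background without 14-3-3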
Target sequence (P63103 whole entry, looked up): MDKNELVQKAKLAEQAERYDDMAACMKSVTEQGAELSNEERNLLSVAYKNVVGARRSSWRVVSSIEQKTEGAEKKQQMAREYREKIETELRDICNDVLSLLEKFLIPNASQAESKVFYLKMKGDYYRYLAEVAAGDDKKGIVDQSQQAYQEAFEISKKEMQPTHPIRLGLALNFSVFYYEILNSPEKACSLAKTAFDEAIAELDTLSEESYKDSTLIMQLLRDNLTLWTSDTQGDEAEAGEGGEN
MLLE-PAM2 inh: blocks PAM2 peptide binding to the PABP1 MLLE domain. GST-MLLE / FITC-PAM2 fluorescence polarization. inhibition, % at 20 µM. P11940. 360,000 tested, 0.36% active; in the data active means inhibition above about 35%, passing the limit was not always enough;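 further: plate controls were DMSO wells with GST-MLLE for no effect and wells lacking GST-MLLE protein for full effect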
eIF4E-4G inh: eIF4E/eIF4G interaction inhibition in translation initiation; P63073+Q04637; TR-FRET eIF4E-eIF4GI(517-606) binding, 2 h; inhibition, % at 21.7 µM; 220,000 tested, 0.37% active; AID 782;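 active means inhibition above about 30%, limit read from the data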;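 further: 0% = full FRET control wells and 100% = background wells lacking eIF4GI fragment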
PABP FP inh: blocks human PABP binding to poly(A) RNA; calls only at 35 µM; fluorescence polarization; AID 2014; 290,000 tested, 1% active; P11940;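 further: calls also rest on retests at 20 µM and on dose response follow-up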
eIF4H inh: inhibitors of RNA binding by human eIF4H; Q15056; eIF4H fluorescence polarization binding assay; inhibition, % at 35 µM; 290,000 tested, 0.94% active; AID 2012;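 further: calls also rest on retests at 20 µM and on dose response follow-up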
An asterisk follows results filed as active; i = inactive; ? = inconclusive; . = no result shown; + = active, no number; [ ] = dose if it differs, or a comment. Shown are actives, neighbours in structure and some others; about 1.9% of the full set was active somewhere. Unless noted, how the calls were made is not given here.

SMILES	14-3-3 Bad inh	MLLE-PAM2 inh	eIF4E-4G inh	PABP FP inh	eIF4H inh
COC(=O)C1=C(C)NC(=O)/C1=C\c1cc(C)n(-c2cccc(C)c2)c1C	7	-6	4	+	121
O=c1nc(/C=C/c2cccn2-c2ccc([N+](=O)[O-])cc2)cc(C(F)(F)F)[nH]1	12	-75	21	+	60*
O=C1NN(c2ccc(Cl)c(Cl)c2)C(=O)/C1=C/c1ccc(-c2ccccc2C(=O)O)o1	.	24	.	+	40*
CC(=O)N1N=C(c2ccccc2)OC1(C)CC(=O)Nc1ccccc1 (centres undefined)	-2	8	7	i	-2
CCCCOC(=O)Nc1ccc(S(=O)(=O)Nc2ccc([N+](=O)[O-])cc2)cc1	-5	-3	4	+	90
CCOC(=O)CSc1nc2c(c(=O)[nH]c(=O)n2C)n1C/C=C(/C)Cl	21	37*	12	i	2
CCOC(=O)CSC1=N/C(=C\c2cc(OC)c(OC)c(OC)c2)C(=O)N1C	-5	42*	6	i	-2
O=c1cc(-c2cc3ccccc3o2)c2cc(O)ccc2o1	.	0	.	+	80*
C[C@H](CO)N1C[C@H](C)[C@@H](CN(C)Cc2ccc3c(c2)OCO3)Oc2ccc(NS(C)(=O)=O)cc2C1=O	.	-5	.	.	.
CN1C(=O)Cc2cc(S(=O)(=O)N3CCN(c4cccc(Cl)c4)CC3)ccc21	.	1	.	i	-18
Cc1ccccc1C(=O)OCc1cnc(Cl)s1	-2	-2	4	i	-5
Cc1ccc2c(c1)c1ccc3c(c1n2C)C(=O)C=CC3=O	6	42*	7	i	24
Cc1ccc(-n2c(C)cc3c2CCCC3=O)cc1	-7	42*	-1	i	20
CCc1nc2sc3ccccc3c(=O)c2c(=O)n1Cc1ccco1	8	15	19	+	69*
COCCCn1c(=NC(C)=O)c(C#N)cc2c(=O)n3cccc(C)c3nc21	4	3	6	+	107*
N#Cc1ccc(/C=C/C(=O)c2ccco2)cc1	-3	-109	2	i	11
COc1cc(OC)c(-c2c3cc(O)c(=O)cc-3oc3cc(O)c(O)cc23)cc1OC	-3	i	4	i	?
CCOC(=O)c1nc2sc3c(c2c(=O)[nH]1)CCCC3	13	-6	-5	+	?
O=C(C1CCCN(Cc2cccs2)C1)N1CCCCCC1 (centres undefined)	18	-2	-2	i	3
O=C(CC12CC3CC(CC(Br)(C3)C1)C2)NC1=NCCS1	-3	4	0	i	-7
COC(=O)C[C@H]1C[C@H]2c3cc(NC(=O)C4CCOCC4)ccc3O[C@H]2[C@@H](CO)O1	.	1	.	.	.
COC(=O)c1c(NC(=O)c2ccc(C)o2)sc2c1CCCCC2	10	37*	1	i	10
COc1ccc(OC)c(Nc2nc(=O)c3cccnc3s2)c1	-10	23	32*	i	9
CCn1c(C)nc2cc(C(=O)N/N=C(\C)c3ccccc3O)ccc21	-10	14	2	i	-3
Cc1c(C(=O)N2CCCCC2)nn(-c2ccc(Cl)cc2)c(=O)c1C#N	17	10	43*	i	-11
SMILES	14-3-3 Bad inh	MLLE-PAM2 inh	eIF4E-4G inh	PABP FP inh	eIF4H inh
O=c1[nH]c(/C=C/c2ccccc2[N+](=O)[O-])nc2ccccc12	71*[fluorescence artefact?]	-9	3	i	96
COc1cccc(OC)c1OCCN(C)C	86*	-3	-3	i	-8
COc1ccc(C(C(=O)NC2CCCCC2)N(Cc2cccnc2)C(=O)c2snc(C(N)=O)c2N)cc1 (centres undefined)	.	-1	.	i	5
Cc1ccc(S(=O)(=O)N2CN(Cc3ccco3)c3nc4ccccc4nc32)cc1	6	-5	-1	+	?
COc1ccc2c(C)cc3n[nH]c(=S)n3c2c1	27	-7	33*	i	-11
COc1nc(-c2ccccc2)cc(-c2ccccc2)n1	9	-13	2	+	+
C[C@H](NC(=O)c1ncn(Cc2ccccc2)c1C(=O)N[C@@H](C)c1ccccc1)c1ccccc1	.	6	.	.	.
CCC1=NN2C(=N)/C(=C\c3cccn3-c3ccc(Br)cc3)C(=O)N=C2S1	79*	-3	9	i	24
CCCCSC(=S)NC1CCS(=O)(=O)C1 (centres undefined)	-2	11	17	i	-1
CCn1nnc(NC(=O)COc2ccc([N+](=O)[O-])cc2)n1	6	7	3	i	6
COc1ccc(C(=O)NCCn2ccc3ccccc32)cc1OC	-4	0	0	i	18
Cc1cc(OCc2nnc(SCC(=O)O)n2-c2ccccc2)ccc1Cl	.	-28	.	i	1
O=C1CC(=C(c2ccccc2)c2ccccc2)C(=O)N1CCCCN1CCN(c2ccccc2)CC1	76*	-5	7	i	-5
Cc1c(C(=O)N2CCCC2)sc(NC(=O)c2cccs2)c1C#N	19	-2	7	i	8
COc1ccc2c(C(=O)CN3CCSCC3)c[nH]c2c1	-1	-16	4	i	3
O=C(Oc1ccccc1N1C(=O)C2CCCCC2C1=O)c1ccccc1F (centres undefined)	-17	9	-1	i	+
Cc1cc(C)cc(NC2=NCC(=O)N2Cc2ccccc2)c1	72*	7	-1	i	-11
O=C(Nc1nnc(SCc2ccc(F)cc2)s1)c1ccc2ncsc2c1	80*	-13	54*	i	-15
CCOc1cc(C(=O)OC(C(=O)NC(=O)NC)c2ccccc2)ccc1OCC(=O)N1CCOCC1 (centres undefined)	.	-39	.	.	.
CN(/N=C/c1cccnc1)c1cnn(-c2ccc(F)c(Cl)c2)c(=O)c1Cl	18	10	2	i	-46
CN1CCN(CCCNC(=O)c2ccc(/C=C3\Sc4ccccc4N(Cc4ccccc4F)C3=O)cc2)CC1	86*	9	31*	i	1
Cc1c(C)n(CCC(=O)O)c2ccccc12	-14	-8	2	i	4
Cc1c(Cl)cccc1NC(=O)CCC(=O)NNC(=O)c1ccccc1Cl	1	-8	65*	i	-3
COc1ccc(NS(=O)(=O)c2ccc(N3CCOCC3)c(NC(=O)c3ccccc3Cl)c2)cc1	7	5	2	i	0
CN1CCN(CCC(=O)N/N=C/c2cc3c(cc2[N+](=O)[O-])OCO3)CC1	.	1	.	i	2
O=C(Nc1ccncc1)c1ccc2ncsc2c1	.	12	.	.	.
